Source: PubChem BioAssay (NCI)
This is part of a sample that, as a whole, favours compounds with a hit. Of some 79,000 tested, about 15% had one in any assay. Values without a mark were called inactive. Active and inactive are the calls of the source. Cut-off read from the data, not from the text of the source: active = growth inhibition above about 70%; inactive = the rest.

What was measured:
[1] = NCI Yeast Anticancer Drug Screen. Data for the rad52 strain (AID 147);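 note: 0% = growth of vehicle-treated control cultures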; conditions: S. cerevisiae rad52 mutant growth inhibition, active compounds read high
Summary of the method: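 Screen used a yeast mutant impaired in DNA repair. After compound exposure, growth was measured. Values reflect inhibition compared with vehicle-treated cells.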

[2] = NCI Yeast Anticancer Drug Screen. Data for the wt1 strain (AID 149);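 note: 0% = growth of vehicle-treated wt1 cultures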; conditions: S. cerevisiae wt1 strain (SPY 50644) growth inhibition, active compounds read high
Summary of the method: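 Compounds are added to wt1 yeast cultures. Growth is then measured. Inhibition is expressed relative to vehicle-treated controls.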

[3] = NCI Yeast Anticancer Drug Screen. Data for the rad50EPP+ strain (AID 151);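 note: 0% = growth of vehicle-treated control cultures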; conditions: S. cerevisiae rad50 mutant strain, active compounds read high
Summary of the method: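 Exposing the rad50EPP+ strain to each compound, growth was compared with vehicle-only cultures to give inhibition.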

[4] = NCI Yeast Anticancer Drug Screen. Data for the mgt1 strain (AID 153); conditions: S. cerevisiae mgt1 mutant growth inhibition, active compounds read high
Summary of the method: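 Genetically defined yeast (mgt1) treated with compound; inhibition of growth expressed against vehicle-treated controls.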

[5] = NCI Yeast Anticancer Drug Screen. Data for the rad50 strain (AID 155);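 note: 0% = growth of vehicle-only cultures of the same strain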; conditions: S. cerevisiae rad50 strain growth inhibition, active compounds read high
Summary of the method: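 Inhibition values express reduced yeast growth in compound-treated cultures relative to vehicle-treated controls.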

[6] = NCI Yeast Anticancer Drug Screen. Data for the mec2-1 strain (AID 157); conditions: S. cerevisiae mec2-1 strain, active compounds read high
Summary of the method: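 Readout is yeast growth inhibition, normalised to vehicle-treated controls, in the mec2-1 strain exposed to compound.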

[7] = NCI Yeast Anticancer Drug Screen. Data for the rad14 strain (AID 159);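 note: 0% = growth of vehicle-treated control cultures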; conditions: S. cerevisiae rad14 strain growth inhibition, active compounds read high
Summary of the method: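 A mutant yeast strain defective in DNA damage repair is treated with compound; inhibition of its growth is scored against untreated, vehicle-exposed cultures.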

[8] = NCI Yeast Anticancer Drug Screen. Data for the sgs1 mgt1 strain (AID 161);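 note: 0% = growth of cultures given vehicle only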; conditions: S. cerevisiae sgs1 mgt1 strain, active compounds read high
Summary of the method: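 Yeast cells carrying a defined DNA-repair defect were exposed to test compounds. Growth inhibition was measured relative to vehicle-treated controls.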

[9] = NCI Yeast Anticancer Drug Screen. Data for the CLN2oe strain (AID 163);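 note: 0% = growth of vehicle-only control cultures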; conditions: S. cerevisiae CLN2oe strain, active compounds read high
Summary of the method: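 Values reflect how much compound exposure reduced yeast growth, referenced to vehicle-exposed cells. Assay organism is a strain with a defined genetic change affecting cell-cycle control.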

[10] = NCI Yeast Anticancer Drug Screen. Data for the cln2 rad14 strain (AID 165);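 note: 0% = growth equal to vehicle treated cultures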; conditions: S. cerevisiae cln2 rad14 strain, active compounds read high
Summary of the method: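 Relative to vehicle controls, growth inhibition of compound-treated cln2 rad14 yeast was recorded.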

[11] = NCI Yeast Anticancer Drug Screen. Data for the bub3 strain (AID 167); conditions: S. cerevisiae bub3 mutant strain, active compounds read high
Summary of the method: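 Steps: expose the mutant yeast strain to compound; grow alongside vehicle-treated cultures; measure growth; express inhibition against the vehicle cultures.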

[12] = NCI Yeast Anticancer Drug Screen. Data for the wt2 strain (AID 169);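 note: 0% = growth of vehicle-treated yeast cultures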; conditions: S. cerevisiae wt2 strain growth inhibition, active compounds read high
Summary of the method: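 Values express reduction in yeast growth under compound treatment, referenced to vehicle-treated cells.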

[13] = NCI Yeast Anticancer Drug Screen. Data for the mlh1 strain (AID 171);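 note: 0% = growth of vehicle-treated control cultures of the same strain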; conditions: S. cerevisiae mlh1 strain growth inhibition, active compounds read high
Summary of the method: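 Steps: expose the defined-mutant yeast strain to compound; expose a parallel culture to vehicle; measure growth; express compound effect as inhibition relative to the vehicle culture.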

[14] = NCI Yeast Anticancer Drug Screen. Data for the sgs1 strain (AID 173);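 note: 0% = growth of vehicle-only control cultures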; conditions: S. cerevisiae sgs1 mutant, active compounds read high
Summary of the method: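 Treat defined-mutant yeast with compound; measure growth; calculate inhibition relative to vehicle-treated cells.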

[15] = NCI Yeast Anticancer Drug Screen. Data for the mlh1 rad18 strain (AID 175); conditions: S. cerevisiae mlh1 rad18 strain growth inhibition, active compounds read high
Summary of the method: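 Test agents were incubated with a yeast strain of defined genotype (DNA damage repair defect). Inhibition of growth was derived by comparison with vehicle-exposed cultures.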

[16] = at 5.0 µM (retest, dose inferred, filed as 0.5)
[17] = at 50.0 µM (retest, dose inferred, filed as 5.0)

## Cc1ccc(CSC(N)=Nc2ccccc2)cc1C
[1]; at 1.2 µM
  growth inhibition: 20%
[1]; at 3.7 µM
  growth inhibition: 21%
[1]; at 11.0 µM
  growth inhibition: 21%
[1]; at 33.0 µM
  growth inhibition: 24%
[1]; at 100.0 µM
  growth inhibition: 30%
[2]; at 1.2 µM
  growth inhibition: 3%
[2]; at 3.7 µM
  growth inhibition: 13%
[2]; at 11.0 µM
  growth inhibition: 0%
[2]; at 33.0 µM
  growth inhibition: 4%
[2]; at 100.0 µM
  growth inhibition: 21%
[3]; at 1.2 µM
  growth inhibition: 4%
[3]; at 3.7 µM
  growth inhibition: 12%
[3]; at 11.0 µM
  growth inhibition: 11%
[3]; at 33.0 µM
  growth inhibition: 4%
[3]; at 100.0 µM
  growth inhibition: 15%
[4]; at 1.2 µM
  growth inhibition: 6%
[4]; at 3.7 µM
  growth inhibition: -1%
[4]; at 11.0 µM
  growth inhibition: -8%
[4]; at 33.0 µM
  growth inhibition: 14%
[4]; at 100.0 µM
  growth inhibition: 81% (active)
[5]; at 1.2 µM
  growth inhibition: 9%
[5]; at 3.7 µM
  growth inhibition: 5%
[5]; [16]
  growth inhibition: 5%
[5]; at 11.0 µM
  growth inhibition: 14%
[5]; at 33.0 µM
  growth inhibition: 22%
[5]; [17]
  growth inhibition: 40%
[5]; at 50.0 µM
  growth inhibition: 61.5%
[5]; at 100.0 µM
  growth inhibition: 30%
[6]; at 1.2 µM
  growth inhibition: -3%
[6]; at 3.7 µM
  growth inhibition: 10%
[6]; [16]
  growth inhibition: -11%
[6]; at 11.0 µM
  growth inhibition: -11%
[6]; at 33.0 µM
  growth inhibition: 1%
[6]; [17]
  growth inhibition: -22%
[6]; at 50.0 µM
  growth inhibition: 24.2%
[6]; at 100.0 µM
  growth inhibition: 40%
[7]; at 1.2 µM
  growth inhibition: -22%
[7]; at 3.7 µM
  growth inhibition: -14%
[7]; at 11.0 µM
  growth inhibition: -17%
[7]; at 33.0 µM
  growth inhibition: 10%
[7]; at 100.0 µM
  growth inhibition: 64%
[8]; [16]
  growth inhibition: -10%
[8]; [17]
  growth inhibition: 38%
[8]; at 50.0 µM
  growth inhibition: 53.2%
[9]; at 1.2 µM
  growth inhibition: 6%
[9]; at 3.7 µM
  growth inhibition: 10%
[9]; at 11.0 µM
  growth inhibition: -1%
[9]; at 33.0 µM
  growth inhibition: 7%
[9]; at 100.0 µM
  growth inhibition: 46%
[10]; [16]
  growth inhibition: -16%
[10]; [17]
  growth inhibition: 14%
[10]; at 50.0 µM
  growth inhibition: -4.5%
[11]; at 1.2 µM
  growth inhibition: 4%
[11]; at 3.7 µM
  growth inhibition: 5%
[11]; [16]
  growth inhibition: 11%
[11]; at 11.0 µM
  growth inhibition: -4%
[11]; at 33.0 µM
  growth inhibition: 14%
[11]; [17]
  growth inhibition: 22%
[11]; at 50.0 µM
  growth inhibition: 80% (active)
[11]; at 100.0 µM
  growth inhibition: 34%
[12]; at 1.2 µM
  growth inhibition: 2%
[12]; at 3.7 µM
  growth inhibition: -3%
[12]; at 11.0 µM
  growth inhibition: -13%
[12]; at 33.0 µM
  growth inhibition: -5%
[12]; at 100.0 µM
  growth inhibition: 66%
[13]; at 1.2 µM
  growth inhibition: -7%
[13]; at 3.7 µM
  growth inhibition: -12%
[13]; at 11.0 µM
  growth inhibition: -6%
[13]; at 33.0 µM
  growth inhibition: 4%
[13]; at 100.0 µM
  growth inhibition: 66%
[14]; at 1.2 µM
  growth inhibition: 6%
[14]; at 3.7 µM
  growth inhibition: 0%
[14]; at 11.0 µM
  growth inhibition: 7%
[14]; at 33.0 µM
  growth inhibition: 19%
[14]; at 100.0 µM
  growth inhibition: 73% (active)
[15]; [16]
  growth inhibition: -5%
[15]; [17]
  growth inhibition: 41%
[15]; at 50.0 µM
  growth inhibition: 42%

## NNc1c(F)c(F)cc(F)c1F
[1]; at 1.2 µM
  growth inhibition: -11%
[1]; at 3.7 µM
  growth inhibition: -19%
[1]; at 11.0 µM
  growth inhibition: -21%
[1]; at 33.0 µM
  growth inhibition: -11%
[1]; at 100.0 µM
  growth inhibition: 21%
[2]; at 1.2 µM
  growth inhibition: -28%
[2]; at 3.7 µM
  growth inhibition: -27%
[2]; at 11.0 µM
  growth inhibition: -20%
[2]; at 33.0 µM
  growth inhibition: -26%
[2]; at 100.0 µM
  growth inhibition: -14%
[3]; at 1.2 µM
  growth inhibition: 2%
[3]; at 3.7 µM
  growth inhibition: -1%
[3]; at 11.0 µM
  growth inhibition: 21%
[3]; at 33.0 µM
  growth inhibition: 54%
[3]; at 100.0 µM
  growth inhibition: 82% (active)
[4]; at 1.2 µM
  growth inhibition: -17%
[4]; at 3.7 µM
  growth inhibition: -23%
[4]; at 11.0 µM
  growth inhibition: -17%
[4]; at 33.0 µM
  growth inhibition: -6%
[4]; at 100.0 µM
  growth inhibition: 7%
[5]; at 1.2 µM
  growth inhibition: -15%
[5]; at 3.7 µM
  growth inhibition: -22%
[5]; [16]
  growth inhibition: -16%
[5]; at 11.0 µM
  growth inhibition: -18%
[5]; at 33.0 µM
  growth inhibition: -15%
[5]; [17]
  growth inhibition: 8%
[5]; at 50.0 µM
  growth inhibition: 24.8%
[5]; at 100.0 µM
  growth inhibition: 25%
[6]; at 1.2 µM
  growth inhibition: -37%
[6]; at 3.7 µM
  growth inhibition: -35%
[6]; [16]
  growth inhibition: -11%
[6]; at 11.0 µM
  growth inhibition: -38%
[6]; at 33.0 µM
  growth inhibition: -20%
[6]; [17]
  growth inhibition: 6%
[6]; at 50.0 µM
  growth inhibition: 33.1%
[6]; at 100.0 µM
  growth inhibition: 35%
[7]; at 1.2 µM
  growth inhibition: -25%
[7]; at 3.7 µM
  growth inhibition: -25%
[7]; at 11.0 µM
  growth inhibition: -27%
[7]; at 33.0 µM
  growth inhibition: -21%
[7]; at 100.0 µM
  growth inhibition: -4%
[8]; [16]
  growth inhibition: 0%
[8]; [17]
  growth inhibition: 23%
[8]; at 50.0 µM
  growth inhibition: 67.9%
[9]; at 1.2 µM
  growth inhibition: 0%
[9]; at 3.7 µM
  growth inhibition: -4%
[9]; at 11.0 µM
  growth inhibition: 3%
[9]; at 33.0 µM
  growth inhibition: 18%
[9]; at 100.0 µM
  growth inhibition: 26%
[10]; [16]
  growth inhibition: 21%
[10]; [17]
  growth inhibition: 42%
[10]; at 50.0 µM
  growth inhibition: 46.9%
[11]; at 1.2 µM
  growth inhibition: -11%
[11]; at 3.7 µM
  growth inhibition: -18%
[11]; [16]
  growth inhibition: 27%
[11]; at 11.0 µM
  growth inhibition: -3%
[11]; at 33.0 µM
  growth inhibition: 10%
[11]; [17]
  growth inhibition: 70% (active)
[11]; at 50.0 µM
  growth inhibition: 84.6% (active)
[11]; at 100.0 µM
  growth inhibition: 47%
